JMJD2A Tudor inh: blocks the human JMJD2A Tudor domain; Potency, µM (titrated, usually from 114 µM), inactives show at the top dose activity change, negative = inhibition, most hits filed as inhibitors; O75164; hit rate 4.4% among 390,000; AlphaScreen JMJD2A-Tudor / H3K4me3 peptide binding; AID 504339; note: % is set by controls: 0 for no effect and ±100 for the full control effect; nearly all actives have a fitted effect of over 50% in size
Target sequence (O75164 whole entry, looked up, the tested form may be a part): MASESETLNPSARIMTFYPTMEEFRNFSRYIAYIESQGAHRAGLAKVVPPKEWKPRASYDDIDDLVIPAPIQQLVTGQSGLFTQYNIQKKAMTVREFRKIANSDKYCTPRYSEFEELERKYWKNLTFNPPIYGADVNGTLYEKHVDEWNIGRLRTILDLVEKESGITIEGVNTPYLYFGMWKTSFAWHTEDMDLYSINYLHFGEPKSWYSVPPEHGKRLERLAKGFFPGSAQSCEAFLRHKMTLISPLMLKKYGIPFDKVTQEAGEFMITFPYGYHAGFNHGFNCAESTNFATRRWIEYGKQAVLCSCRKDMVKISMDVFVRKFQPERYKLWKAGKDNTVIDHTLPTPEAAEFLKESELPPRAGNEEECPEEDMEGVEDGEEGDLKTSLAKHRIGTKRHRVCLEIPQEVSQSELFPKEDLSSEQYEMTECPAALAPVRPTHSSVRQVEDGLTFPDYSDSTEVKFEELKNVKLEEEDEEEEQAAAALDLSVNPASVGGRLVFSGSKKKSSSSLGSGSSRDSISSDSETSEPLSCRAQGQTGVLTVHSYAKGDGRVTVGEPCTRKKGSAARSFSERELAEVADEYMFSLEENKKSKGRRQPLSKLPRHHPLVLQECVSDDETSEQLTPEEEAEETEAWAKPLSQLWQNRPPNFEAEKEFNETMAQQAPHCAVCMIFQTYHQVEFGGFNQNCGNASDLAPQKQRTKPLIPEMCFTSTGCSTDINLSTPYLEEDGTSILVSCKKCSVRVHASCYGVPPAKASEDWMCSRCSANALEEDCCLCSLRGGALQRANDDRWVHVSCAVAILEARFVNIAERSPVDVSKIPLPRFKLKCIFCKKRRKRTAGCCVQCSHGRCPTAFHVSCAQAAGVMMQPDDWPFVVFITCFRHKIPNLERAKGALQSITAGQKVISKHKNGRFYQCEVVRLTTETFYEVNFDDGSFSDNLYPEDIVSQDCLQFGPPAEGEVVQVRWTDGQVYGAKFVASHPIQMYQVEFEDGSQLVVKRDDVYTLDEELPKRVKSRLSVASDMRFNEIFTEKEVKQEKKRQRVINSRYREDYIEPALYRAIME
G9a inh: inhibitors of human histone lysine methyltransferase G9a. G9a H3K9 monomethylation, AlphaScreen, 2 h. AID 504332. Potency, µM (titrated, usually from 102 µM), for inactives: top-dose activity, negative = inhibition, actives largely listed as inhibitors. Q96KQ7. hit rate 8.8% among 350,000; note: % is set by controls: 0 for no effect and ±100 for the full control effect; nearly all actives have a fitted effect of over 75% in size
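G9a (20 nM) was preincubated 15 min with compound, then reacted 2 h at room temperature with 500 nM biotin-H3K9 peptide and 20 µM SAM. Monomethyl-H3K9 detected by AlphaScreen using anti-H3K9me1 antibody.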
BAZ2B inh: inhibitors of human BAZ2B bromodomain. Q9UIF8. AlphaScreen BAZ2B-H3K14Ac peptide displacement. Potency, µM (highest dose often 114 µM), without a hit: at the top dose activity change, negative = inhibition, usual class: inhibitors. hit rate 4.4% among 360,000; note: % is set by controls: 0 for no effect and ±100 for the full control effect; nearly all actives have a fitted effect of over 60% in size
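AlphaScreen luminescence quantifies BAZ2B engagement of H3K14Ac peptide; the protein and biotinylated peptide are both at 50 nM final, buffer PBS pH 7.4 with 0.01% Tween-20, all steps at room temperature.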
HP1b chromo inh: blocks HP1-beta chromodomain binding to methylated histone tails | P83916 | AlphaScreen HP1-beta / biotin-H3K9me3 peptide binding | Potency, µM (doses to about 114 µM), inactives show top-dose activity change, negative = inhibition, usual class: inhibitors | hit rate 0.56% among 390,000 | AID 540317; note: nearly all actives have a fitted effect of over 70% in size
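HP1-beta protein (50 nM final) preincubated 30 min at room temperature with biotinylated H3(1-18)K9me3 peptide (50 nM) in PBS pH 7.4, 0.01% Tween-20, then compound added for 30 min. AlphaScreen streptavidin donor/nickel chelate acceptor beads (10 ug/mL final), 30 min dark, luminescence read.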
GLS inhibitor: inhibitors of human glutaminase (GLS); O94925; GLS enzymatic activity, qHTS titration; Potency, µM (highest dose often 45.5 µM), for the others: at the highest dose activity change, negative = inhibition, actives largely listed as inhibitors; hit rate 0.21% among 410,000; note: % is set by controls: 0 for no effect and ±100 for the full control effect
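Read-out is an Amplex red fluorescence increase coupled through glutamate oxidase and HRP, measured before and after 30 min room-temperature incubation. hKGA is in 45 mM KH2PO4 (pH 8.2) with 0.02% Tween-20; glutamine added as 1mM solution.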
* hit, by the source's call; ? = inconclusive; · = not tested or not shown; ! = not active in a repeat; [ ] = remark or other dose. Only some compounds are listed: those with a hit (about 10% of all), similar ones and a draw of the others. Calls come from the whole dose curve; as a rule, active = well fitted curve in the direction sought with a large enough effect; inconclusive = small, poorly fitted or top-dose-only effect, or another doubt; inactive = no such curve, though single readings can be large; an effect the other way counts as inactive or inconclusive. Potency is the fitted concentration of half-maximal effect.

SMILES | JMJD2A Tudor inh | G9a inh | BAZ2B inh | HP1b chromo inh | GLS inhibitor
CSc1ccc(/C=C/C(=O)N2CCCN(C)CC2)cc1 | -36% | 22µM* | -31% | -11% | 1%
CCCCCCCCCCCCCCCC(=O)OC(CC(=O)O)C[N+](C)(C)C (stereo not given) | -27% | 32µM*! | 4% | 20% | 1%
Cc1ccc(-c2ccc(C(=O)NCc3ccc(Cl)cc3)o2)c2ccccc12 | ? | 14µM* | ? | -23% | 4%
CCN(CC)CCN1C(=O)c2oc3ccccc3c(=O)c2C1c1ccccc1 (stereo not given) | -19% | -2%[0.501 µM] | -5% | 14% | 0%
CCCn1c(SCC(=O)N2CCc3ccccc32)n[nH]c1=O | -10% | · | · | 38% | -1%
COC(=O)c1ccc(-c2ccc(/C=N/N3C(=O)C4C5C=CC(C6CC56)C4C3=O)o2)cc1 (stereo not given) | ? | 7.9µM* | 56µM* | -1% | 10%
Nc1cc(C(=O)OCC(=O)N2CCCC2)ccc1Cl | 0% | -39%[12.7 µM] | 0% | 24% | 3%
Cc1ccc(/C=C/C(=O)NCc2ccco2)o1 | · | 20µM* | ? | · | ·
O=C(NNC(=S)NC(=O)c1ccco1)c1ccc(NC(=O)c2ccccc2)cc1 | 12%[11.4 µM] | ? | · | 35% | -6%
CCc1ccc(/C=C/c2c[nH]c3ccccc23)[n+](CC)c1 | ? | 7.1µM* | 0% | 22% | 8%
Cc1ccc(S(=O)(=O)NCCSc2nnc(N)s2)cc1 | -7% | 13µM* | 9% | 41% | 6%
CCOC(=O)C1CCN(C(=O)CSc2ccccc2)CC1 | 50µM* | 5%[12.7 µM] | 2% | ? | -3%
COc1ccc(C(=O)C(c2ccccc2)N2CCOCC2)cc1 (stereo not given) | -30% | 50µM* | ? | 41% | -6%
COC(=O)c1ccccc1NC(=O)C12CCC(C)(C(=O)O1)C2(C)C (stereo not given) | 0% | -20%[12.7 µM] | 6% | -3% | 1%
COc1ccc(Br)cc1-c1noc(-c2ccccc2)n1 | 2% | 0%[59 µM] | 3% | 43% | 0%
CCOc1ccc(NC(=O)CSc2nnc(Cc3cccn3C)n2-c2ccc(OC)cc2)cc1 | ? | 0%[12.7 µM] | ? | ? | 0%
CC1=C(C(=O)O)N2C(=O)C(NC(=O)c3nn(C)cc3Cl)C2SC1 (stereo not given) | -16%[11.4 µM] | ? | -11% | 2% | -7%
CCNC(=O)NC(=O)COC(=O)c1ccccc1SCC(=O)NC(=O)NCC | ? | 45µM* | -2% | ? | ?
CCNc1nc(Oc2ccc(C(=O)OC)cc2)nc(N(C)C)n1 | -11% | -25%[59 µM] | -5% | 21% | 3%
O=C(NCc1ccc(OC(F)(F)F)cc1)c1ccc2c(c1)S(=O)(=O)c1ccccc1C2=O | -33% | · | · | 30% | -10%
COc1ccc(F)cc1S(=O)(=O)Nc1cc2c3c(c1)CCN3C(=O)CC2 | -6% | 45µM* | -4% | 13% | 1%
Nc1nc(-c2cccs2)c(CC(=O)O)s1 | -34% | 40µM* | 0% | 23% | 9%
O=C(NCCCNc1ccc(C(F)(F)F)cc1[N+](=O)[O-])c1ccc(F)cc1 | -17% | ? | -37% | 30% | -14%
COc1ccc(C2c3c(oc4ccc(C)cc4c3=O)C(=O)N2CCCN2CCOCC2)cc1OC (stereo not given) | -11% | -21%[59 µM] | 2% | 48% | 11%
O=C(O)COc1ccccc1/C=N/NC(=O)CSc1nc2ccccc2s1 | -6% | 71µM* | 2% | 31% | 3%
SMILES | JMJD2A Tudor inh | G9a inh | BAZ2B inh | HP1b chromo inh | GLS inhibitor
COc1cccc2c1OCC([C@@H]1C[C@H]3CN(Cc4cccc(Cl)c4)C(=O)[C@]34CCCN14)=C2 | -26% | ? | -30% | 17% | -4%
COc1ccc(C(=S)N2CCOCC2)cc1OC(=O)c1ccccc1Cl | ? | 11µM* | -29% | ? | 12%
Cc1cc(/C=N/n2cnnc2)c(C)n1-c1ccccc1 | -6% | 6%[59 µM] | -13% | 0% | -3%
CC(C)(C)c1nc2ccccc2c2nnc(SCC(=O)Nc3nc4ccccc4s3)n12 | -14% | -108% | ? | 19% | -25%
CC(C)(C)c1ccc(CN2CCN([C@H](c3ccccc3)c3ccc(Cl)cc3)CC2)cc1 | · | ? | · | · | -23%
CN(C)c1cccc(C(=O)NC2CCCCCC2)c1 | ? | 8.9µM* | -34% | 11% | 33%
COc1ccc(NC(=O)C2CCN(S(=O)(=O)c3cccc4nonc34)CC2)cc1 | 6% | 45µM* | 2% | 27% | 4%
Cc1ccccc1N1CC(C(=O)Nc2nnc(SCc3ccccn3)s2)CC1=O (stereo not given) | -13% | ? | -11% | 40% | -3%
CC(C)(C)NC(=O)[C@@H]1CN(Cc2cccnc2)CCN1C[C@@H](O)C[C@@H](Cc1ccccc1)C(=O)N[C@H]1c2ccccc2C[C@H]1O | 89µM* | · | · | 8% | 5%
O=C(CN1CCC2(CC1)OCCO2)c1ccc2cc[nH]c2c1 | -8% | ? | 11% | 10% | -1%
Cc1c(N=C(N)/N=C(\N)Nc2ccc(Br)cc2)c(=O)n(-c2ccccc2)n1C | 32µM* | 43%[59 µM] | 14% | 13% | -8%
CC(=O)Nc1ccc(Nc2nc(-c3cc4ccccc4oc3=O)cs2)cc1 | -6% | ? | -18% | 19% | ?
Cc1cc(-c2n[nH]c(=S)o2)c(C)n1-c1ccccc1 | ? | 4µM* | ? | -12% | 9%
COCCCn1c(C(=O)NCCN2CCOCC2)cc2c(=O)n3cccc(C)c3nc21 | -7% | 97% | 0% | 31% | -22%
COc1ccc(Nc2cc(C(=O)NCc3ccccc3)c3ccccc3n2)cc1OC | -14% | 3%[59 µM] | · | 7% | 3%
O=C(c1ccc(NC(=S)NCc2ccco2)cc1)N1CCCCC1 | -25% | 50µM* | -26% | -5% | 3%
Cc1ccc(OCCCCNC2CCCC(C)C2C)c(C)c1 (stereo not given) | 20µM* | 13µM* | 22µM* | ? | -11%
Cc1cc(N=Cc2c(O)n(-c3cccc(C(F)(F)F)c3)c(=O)c3ccccc23)no1 | -11% | 4%[59 µM] | -2% | 9% | 18%
NC(c1csc(Nc2nccc(C(F)(F)F)n2)n1)C1CCCCC1 (stereo not given) | · | · | · | · | 1%
Cn1c(/N=C/c2ccccc2[N+](=O)[O-])nc2ccccc21 | -9% | 79µM* | 8% | 32% | 20%
CCOC(=O)CSc1nnc2n(Cc3ccccc3)c(=O)c3c4c(sc3n12)CCC4 | -15%[11.4 µM] | 40µM* | 1% | -26% | -2%
CCOC(=O)C[n+]1c(C)sc2ccc(OC)cc21 | 50µM* | 1.3µM* | ? | ? | 31%
Cc1ccc(CCN2CC(C(=O)NCCCOC(C)C)CC2=O)cc1 (stereo not given) | -8% | -15% | 11% | 38% | 8%
CC(C)CC(=O)/C(=C/c1ccc(N(C)C)cc1)n1cncn1 | -8% | 17%[2.33 µM] | 2% | 26% | 2%
Clc1cccc(CN2CCSCC2)c1 | 22µM* | -30%[0.501 µM] | ? | ? | 1%

Source: PubChem BioAssay
